Test results taken from PubChem BioAssay (NCATS).
Inconclusive results are not listed. Calls of active or inactive are those of the source. The call rests on the fitted dose curve; in most records, active means well fitted curve in the direction sought with a large enough effect; inconclusive means small, poorly fitted or top-dose-only effect, or another doubt; inactive means no such curve, though single readings can be large; an effect the other way counts as inactive or inconclusive.

Columns and labels:
[1] = qHTS of pediatric cancer cell lines to identify multiple opportunities for drug repurposing: Primary screen for NB-EBc1 cells (AID 1347095)
Summary of the method: (§1)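 ATP-based luminescence (CellTiter-Glo) quantifies viability after a 48-hour exposure. Compounds are dosed across 8 or 11 final concentrations; DMSO and 2.3 µM bortezomib serve as controls.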

[2] = qHTS of pediatric cancer cell lines to identify multiple opportunities for drug repurposing: Primary screen for Saos-2 cells (AID 1347097); further: nearly all actives have a fitted effect of over 40% in size
Summary of the method: as §1

[3] = qHTS of pediatric cancer cell lines to identify multiple opportunities for drug repurposing: Primary screen for SK-N-SH cells (AID 1347098); further: nearly all actives have a fitted effect of over 65% in size
Summary of the method: (§2)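 Cells (500-1,000/well) rested 5 h, then received compounds for 48 h; metabolically active cells were measured by CellTiter-Glo luminescence. Final concentrations spanned up to 46 µM (MIPE, 11-point) or 0.59 nM-46 µM (NPC, 8-point) in primary screens, 11-point in follow-ups.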

[4] = qHTS of pediatric cancer cell lines to identify multiple opportunities for drug repurposing: Primary screen for NB1643 cells (AID 1347099); further: nearly all actives have a fitted effect of over 50% in size
Summary of the method: as §1

[5] = qHTS of pediatric cancer cell lines to identify multiple opportunities for drug repurposing: Primary screen for LAN-5 cells (AID 1347100)
Summary of the method: (§3)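 Viability after 48 h compound treatment at 37C, 500-1,000 cells/well, read as ATP luminescence with CellTiter-Glo. Primary screens used 11-point (MIPE, 0.78 nM-46 µM) or 8-point (NPC, 0.59 nM-46 µM) final concentrations; follow-up screens used 11-point dilutions.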

[6] = qHTS of pediatric cancer cell lines to identify multiple opportunities for drug repurposing: Primary screen for BT-12 cells (AID 1347101); further: nearly all actives have a fitted effect of over 25% in size
Summary of the method: as §2

[7] = qHTS of pediatric cancer cell lines to identify multiple opportunities for drug repurposing: Primary screen for Rh18 cells (AID 1347102); further: nearly all actives have a fitted effect of over 65% in size
Summary of the method: as §3

[8] = qHTS of pediatric cancer cell lines to identify multiple opportunities for drug repurposing: Primary screen for OHS-50 cells (AID 1347103); further: nearly all actives have a fitted effect of over 40% in size
Summary of the method: as §2

[9] = qHTS of pediatric cancer cell lines to identify multiple opportunities for drug repurposing: Primary screen for RD cells (AID 1347104); further: nearly all actives have a fitted effect of over 55% in size
Summary of the method: as §1

[10] = qHTS of pediatric cancer cell lines to identify multiple opportunities for drug repurposing: Primary screen for U-2 OS cells (AID 1347096); further: nearly all actives have a fitted effect of over 50% in size
Summary of the method: as §3

Measured: Potency
Potency means the concentration at half of the fitted maximal effect.

COc1cc2nccc(Oc3ccc(NC(=O)C4(C(=O)Nc5ccc(F)cc5)CC4)cc3)c2cc1OC
active: [1] 743 nM | [2] 18700 nM | [3] 3410 nM | [4] 9350 nM | [5] 1480 nM | [6] 15300 nM | [7] 10500 nM | [8] 27300 nM | [9] 16600 nM

Cn1c2cc(S(C)=O)sc2c2cnn(Cc3cccc(N)c3)c(=O)c21 (stereo not given)
not listed: [2] | [3]
inactive: all other assays above

COc1ccc(-c2cc3c(C)nc(N)nc3n(C3CCC(OCCO)CC3)c2=O)cn1 (stereo not given)
active: [1] 59 nM | [10] 469 nM | [3] 2410 nM | [4] 166 nM | [5] 469 nM | [7] 93.5 nM | [8] 7.7 nM | [9] 187 nM

Cc1c(Cn2c(C)nc3c(C(=O)O)cc(N4CCOCC4)cc32)cccc1C(F)(F)F
inactive: [10] | [5] | [6] | [7]
active: [1] 14800 nM | [9] 1660 nM

CC(C)c1noc(N2CCC(COc3ccc(-c4ccc(S(C)(=O)=O)cc4)nc3)CC2)n1
active: [8] 4320 nM
not listed: [2] | [6] | [9]
inactive: all other assays above

C=C1C(=CC=C2CCC[C@]3(C)[C@@H]([C@H](C)C=C[C@H](C)C(C)C)CC[C@@H]23)C[C@@H](O)C[C@@H]1O
active: [1] 526 nM | [2] 2960 nM | [3] 1920 nM | [4] 935 nM | [5] 469 nM | [6] 2170 nM | [7] 743 nM | [8] 685 nM | [9] 1660 nM

c1cc(-c2cnn3cc(-c4ccc(OCCN5CCCCC5)cc4)cnc23)ccn1
active: [1] 23500 nM | [3] 21500 nM | [4] 3720 nM | [5] 9350 nM | [6] 24300 nM | [7] 20900 nM | [8] 9680 nM | [9] 18700 nM
inactive: [10]

CCS(=O)(=O)c1cccc(-c2cc(C(=O)NC3CCN(C)CC3)c(C)c3[nH]c4ncc(C)cc4c23)c1
active: [1] 16600 nM | [10] 14800 nM | [3] 6810 nM | [4] 526 nM | [5] 118 nM | [6] 6110 nM | [7] 1180 nM | [8] 769 nM | [9] 2640 nM
